{"source": "PubChem BioAssay AID887", "about": "(National Center for Advancing Translational Sciences (NCATS), 2007)", "note": "Where “and” joins values, the source holds several entries; their conditions need not be identical. Equal values may be shown once. In all, about 74,000 compounds went through this assay and about 1,100 (1.5%) were called active. A call without a number means that no potency is given here. Not shown: some 5% with an inconclusive outcome. This excerpt belongs to a sample that is enriched for actives. Unmarked numbers belong to inactive results. Calls come from the whole dose curve; as a rule, active = well fitted inhibition curve with a large enough effect; inconclusive = small, poorly fitted or top-dose-only effect; inactive = no such curve, though single readings can be large or run the other way. Potency is the fitted concentration of half-maximal effect."}
{"biological_target": "Polyunsaturated fatty acid lipoxygenase ALOX15 (Homo sapiens) (UniProt P16050)", "sequence (P16050 whole entry, looked up)": "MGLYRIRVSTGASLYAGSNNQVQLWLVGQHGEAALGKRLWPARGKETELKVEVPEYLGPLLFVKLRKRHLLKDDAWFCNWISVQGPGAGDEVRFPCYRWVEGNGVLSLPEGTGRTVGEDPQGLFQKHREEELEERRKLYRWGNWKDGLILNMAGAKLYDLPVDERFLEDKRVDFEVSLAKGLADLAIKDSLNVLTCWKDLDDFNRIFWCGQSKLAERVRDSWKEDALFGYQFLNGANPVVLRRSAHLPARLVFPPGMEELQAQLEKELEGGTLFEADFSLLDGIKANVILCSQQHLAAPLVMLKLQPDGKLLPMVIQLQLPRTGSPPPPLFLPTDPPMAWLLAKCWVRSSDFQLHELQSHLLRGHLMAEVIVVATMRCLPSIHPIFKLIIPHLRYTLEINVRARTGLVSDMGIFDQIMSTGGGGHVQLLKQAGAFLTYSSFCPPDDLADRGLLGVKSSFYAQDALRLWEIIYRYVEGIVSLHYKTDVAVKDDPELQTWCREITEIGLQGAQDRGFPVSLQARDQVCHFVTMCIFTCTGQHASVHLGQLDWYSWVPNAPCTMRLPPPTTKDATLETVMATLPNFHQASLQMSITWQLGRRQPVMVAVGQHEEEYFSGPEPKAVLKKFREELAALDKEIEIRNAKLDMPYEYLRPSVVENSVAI", "experiment": "qHTS Assay for Inhibitors of 15-hLO (15-human lipoxygenase); note: nearly all actives have a fitted effect of over 55% in size", "conditions": "purified 15hLO-1, xylenol orange hydroperoxide absorbance; series mostly up to 57.1 µM", "method_in_brief": "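Compounds were preincubated 15 min at room temperature with 40 nM purified human enzyme (25 mM Hepes pH 7.5, 0.01% Triton X-100); 50 uM arachidonic acid reacted 6 min. Fe-xylenol orange detection, 30 min, absorbance ratio 573/405 nm.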"}
{"smiles": "Cc1cccc2c3c(ccc12)C1=C(C(=O)C3=O)C(C)CO1", "note": "(configuration not stated)", "activity change, negative = inhibition": "inactive"}
{"smiles": "COc1ccc(Oc2ncc3nc(C)c(=O)n(-c4ccccc4)c3n2)cc1", "activity change, negative = inhibition": "inactive"}
{"smiles": "COc1ccc(C(=O)n2nc(-c3ccc(C)cc3)nc2N)cc1OC", "activity change, negative = inhibition": "inactive"}
{"smiles": "Cc1ccc(C)c(NC(=O)CSc2nnc(Cc3cccn3C)n2-c2ccc(F)cc2)c1", "activity change, negative = inhibition": "inactive"}
{"smiles": "CN1CCc2nc(-c3ccccc3)c(-c3ccccc3)cc2C1", "activity change, negative = inhibition": "3.18% [at 11.4 µM]"}
{"smiles": "COCCCn1c(CCC(=O)O)ccc1-c1ccc(F)cc1", "Potency": "15.8 µM (active)"}
{"smiles": "O=C(Nc1cc(N2CCOCC2)ncn1)NC1(C(F)(F)F)Oc2ccc(Cl)cc2O1", "note": "(configuration not stated)", "Potency": "5.01 µM (active)"}
{"smiles": "COC(=O)c1ccc2c(=O)n(CC3CCCO3)c(=S)[nH]c2c1", "note": "(configuration not stated)", "activity change, negative = inhibition": "inactive"}
{"smiles": "CN1CCC(CNC(=O)c2ccc(-n3c(=O)c(=O)[nH]c4ccccc43)cc2)CC1", "activity change, negative = inhibition": "inactive"}
{"smiles": "CC(=O)OCC1OC(C#Cc2ccccc2Cl)C=CC1OC(C)=O", "note": "(configuration not stated)", "activity change, negative = inhibition": "-0.11% [at 11.4 µM]"}
{"smiles": "CC(C)(C)c1ccc(OC2C=CC(C#Cc3ccccc3)OC2CO)cc1", "note": "(configuration not stated)", "activity change, negative = inhibition": "-12.4% [at 11.4 µM]"}
{"smiles": "COc1ccc(CC(=O)Nc2ccc(-c3nnc(-c4ccccc4)o3)cc2)cc1", "activity change, negative = inhibition": "inactive"}
{"smiles": "COc1c2c(cc3occ(-c4ccc5c(c4)OCO5)c(=O)c13)OC(C)(C)C=C2", "activity change, negative = inhibition": "inactive"}
{"smiles": "COCC(=O)N1CCC2(CCCN(c3ccccc3)C2)CC1", "activity change, negative = inhibition": "inactive"}
{"smiles": "N#Cc1c(N)sc2c1CCN(C(=O)OCc1ccccc1)C2", "Potency": "15.8 µM (active)"}
{"smiles": "CC(=O)N1CCC2(CC1)CCN(c1ccncc1)CC2", "activity change, negative = inhibition": "inactive"}
{"smiles": "COc1ccc(COC(=O)N/N=C2/C[C@@H](O)[C@@H](O)[C@@H]3[C@@H]4C(=O)N([C@@H](C)c5ccccc5)C(=O)[C@H]4CC[C@@H]23)cc1", "activity change, negative = inhibition": "7.99% [at 11.4 µM]"}
{"smiles": "CS(=O)(=O)N1CCC2(CC1)CN(Cc1ccccc1)C2", "activity change, negative = inhibition": "inactive"}
{"smiles": "Oc1c(Cl)cc(Cl)c(Cl)c1Cc1c(O)c(Cl)cc(Cl)c1Cl", "Potency": "5.01 µM (active)"}
{"smiles": "COc1ccc(-c2nnc(SC(C)C#N)o2)cc1", "note": "(configuration not stated)", "activity change, negative = inhibition": "inactive"}
{"smiles": "Cc1ccc(-c2nc(CS(=O)CC(=O)N3CCN(c4ncccn4)CC3)c(C)o2)cc1", "note": "(configuration not stated)", "activity change, negative = inhibition": "inactive"}
{"smiles": "Nc1nc2[nH]c(=O)c(=O)[nH]c2c(=O)[nH]1", "activity change, negative = inhibition": "inactive"}
{"smiles": "CC(C)C(c1nnnn1CCc1ccccc1)N1CCN(C(=O)c2ccco2)CC1", "note": "(configuration not stated)", "activity change, negative = inhibition": "inactive"}
{"smiles": "Cc1c(NC(=O)C(C)OC(=O)c2cc3c4ccccc4n(C)c3s2)c(=O)n(-c2ccccc2)n1C", "note": "(configuration not stated)", "Potency": "31.6 µM (active)"}
{"smiles": "C/C(CCN1CCc2nc(-c3ccccc3)c(-c3ccccc3)cc2C1)=N\\O[C@@H](C)c1cn([C@@H]2COC[C@@H]2O)nn1", "activity change, negative = inhibition": "0.588% [at 11.4 µM]"}
{"smiles": "N#Cc1ccc(COC(=O)Cn2nnc(-c3ccccc3)n2)cc1", "activity change, negative = inhibition": "inactive"}
{"smiles": "Cc1cccc(C(=O)O)c1[N+](=O)[O-]", "activity change, negative = inhibition": "inactive"}
{"smiles": "COc1ccc(C(=O)n2nc(-c3ccc(Cl)cc3)nc2N)cc1OC", "activity change, negative = inhibition": "inactive"}
{"smiles": "C=C[C@](C)(O)CCC1C(=C)CCC2[C@@](C)(CO)CCC[C@@]12C", "note": "(some centres not stated)", "activity change, negative = inhibition": "inactive"}
{"smiles": "Cc1cc(C(=O)O)ccc1[N+](=O)[O-]", "activity change, negative = inhibition": "inactive"}
{"smiles": "CCOC(=O)c1sc(=S)n2c1[nH]c(=O)c1ccc(C(=O)OC)cc12", "Potency": "10 µM (active)"}
{"smiles": "CCCCOCCCNC(=O)c1ccccc1OCC", "activity change, negative = inhibition": "2.13% [at 11.4 µM]"}
{"smiles": "CCOCCCN1C(=O)CN(C2CCCCC2)C(=O)C1c1ccc(OCC)c(OC)c1", "note": "(configuration not stated)", "activity change, negative = inhibition": "inactive"}
{"smiles": "O=C(CSc1nnc2scc(-c3ccc(F)cc3)n12)NCc1ccco1", "activity change, negative = inhibition": "inactive"}
{"smiles": "COC(=O)C(C(=O)OC)[C@@H]1CCCC(=O)C1", "activity change, negative = inhibition": "14.4% [at 11.4 µM]"}
{"smiles": "CO[C@@H]1COC(=O)[C@H](Cc2ccccc2)NC(=O)C/C=C\\[C@@H](C)[C@H](OC)COC(=O)[C@@H](C)NC(=O)C/C=C\\[C@H]1C", "activity change, negative = inhibition": "2.31% [at 11.4 µM] and 5.99% [at 11.4 µM]"}
{"smiles": "CCOC(=O)CSC1=C(C#N)C(c2ccco2)C(C(=O)OCc2ccccc2)=C(C)N1", "note": "(configuration not stated)", "activity change, negative = inhibition": "inactive"}
{"smiles": "CC1C(O)CC2C(C(=O)O)=CO[C@@H](O[C@H]3OC(CO)C(O)C(O)C3O)C21", "note": "(some centres not stated)", "activity change, negative = inhibition": "inactive"}
{"smiles": "CC(=O)OCC(=O)[C@@]1(O)CCC2C3CCC4=CC(=O)CC[C@]4(C)C3C(=O)C[C@]21C", "note": "(some centres not stated)", "activity change, negative = inhibition": "inactive"}
{"smiles": "C/C(O)=C\\c1nc(=O)c2c(C)cc(C)nc2n1-c1ccccc1", "activity change, negative = inhibition": "inactive"}
{"smiles": "CC1(C)OC2CC(=O)OC[C@@]23C1CC(=O)[C@]1(C)C3CC[C@@]2(C)C(c3ccoc3)OC(=O)C3O[C@@]321", "note": "(some centres not stated)", "activity change, negative = inhibition": "inactive"}
{"smiles": "Oc1c(Br)cc(CN(Cc2cc(Br)c(O)c(Br)c2)C2CCCCC2)cc1Br", "activity change, negative = inhibition": "11.3% [at 11.4 µM]"}
{"smiles": "Cc1cc(C)c2nc(N3CCCC3)c(C#N)cc2c1", "Potency": "2 µM (active)"}
{"smiles": "COc1ccc(C2CC(=O)c3c(O)cc(OC4OC(COC5OC(C)C(O)C(O)C5O)C(O)C(O)C4O)cc3O2)cc1O", "note": "(configuration not stated)", "activity change, negative = inhibition": "-2.78% [at 25.6 µM]"}
{"smiles": "CCOc1ccc2[nH]c(=O)c(CN(Cc3nnnn3Cc3ccccc3)CC3CCCO3)cc2c1", "note": "(configuration not stated)", "activity change, negative = inhibition": "inactive"}
{"smiles": "Nc1nc2c(nc(Cl)n2C2OC(CO)C(O)C2O)c(=O)[nH]1", "note": "(configuration not stated)", "activity change, negative = inhibition": "inactive"}
{"smiles": "Cc1cnc(CNc2cc(-c3c(C)noc3C)ncn2)cn1", "activity change, negative = inhibition": "inactive"}
